Results published in PubChem BioAssay (NCATS).
Records with an inconclusive call do not appear. Values without a mark were called inactive. Active and inactive are the calls of the source. Calls come from the whole dose curve; as a rule, active = well fitted curve in the direction sought with a large enough effect; inconclusive = small, poorly fitted or top-dose-only effect, or another doubt; inactive = no such curve, though single readings can be large; an effect the other way counts as inactive or inconclusive.

Legend:
[1] = BET inhibitor-based combinations targeting novel dependencies in MECOM-rearranged (r) AML: SET-2 cell line (AID 2202231); conditions: SET-2 AML cells viability, CellTiter-Glo luminescence, 48 h; viability: hits give low values, concentration not given here; note: nearly all actives have a fitted effect of over 35% in size;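 for viability: plate controls were DMSO treated cells for no effect and wells without cells for full effect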
Method in brief: (§1)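 Cells were plated at 500 per well and exposed to an 11-point dose series of each drug for 48 hr. Viability was measured by CellTiter-Glo luminescence, normalized to DMSO and empty-well controls, and summarized as AUC and per-cell-line Z-AUC.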

[2] = BET inhibitor-based combinations targeting novel dependencies in MECOM-rearranged (r) AML: OCI-AML3 cell line (AID 2202232); conditions: Potency: OCI-AML3 viability; note: nearly all actives have a fitted effect of over 35% in size
Method in brief: as §1

[3] = BET inhibitor-based combinations targeting novel dependencies in MECOM-rearranged (r) AML: MV-4-11 cell line (AID 2202233); note: nearly all actives have a fitted effect of over 45% in size
Method in brief: (§2)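 Activity is given as area under the curve and as Z-AUC, mean-centred within each cell line. It comes from 11-point dose curves normalized to DMSO and empty wells. CellTiter-Glo luminescence was read after 48 hr drug exposure of 500 cells/well.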

[4] = BET inhibitor-based combinations targeting novel dependencies in MECOM-rearranged (r) AML: HNT-34 cell line (AID 2202234); note: nearly all actives have a fitted effect of over 35% in size
Method in brief: as §2

[5] = BET inhibitor-based combinations targeting novel dependencies in MECOM-rearranged (r) AML: UCSD-AML1 cell line (AID 2202235); note: nearly all actives have a fitted effect of over 40% in size
Method in brief: as §2

[6] = BET inhibitor-based combinations targeting novel dependencies in MECOM-rearranged (r) AML: AML-191 cell line (AID 2202236; note: nearly all actives have a fitted effect of over 35% in size)
Method in brief: as §1

[7] = BET inhibitor-based combinations targeting novel dependencies in MECOM-rearranged (r) AML: AML-194 cell line (AID 2202237; note: nearly all actives have a fitted effect of over 40% in size)
Method in brief: as §1
Potency is the fitted concentration of half-maximal effect.

Q: With `C=C[C@H]1CN2CCC1C[C@@H]2C(O)c1ccnc2ccc(OC)cc12` (stereo not given in full) as the compound, how does the viability [1] read?
A: The viability was 103%.

Q: And the Potency [2]?
A: The Potency was “inactive”.

Q: What about the Potency [3] of the same compound?
A: Its Potency is 18.6 µM (active).

Q: And the Potency [4]?
A: Its Potency is “inactive”.

Q: What about the Potency [5] of the same compound?
A: The Potency was “inactive”.

Q: And the Potency [6]?
A: Its Potency is “inactive”.

Q: And the Potency [7]?
A: The Potency was “inactive”.

Q: For `CC1=NN(c2ccc(C(=O)O)cc2)C(=O)/C1=C/c1ccc(-c2cc(C)c(C)cc2[N+](=O)[O-])o1`, which viability [1] is on record?
A: Its viability is 112%.

Q: What about the Potency [2] of the same compound?
A: The Potency was 0.235 µM (active).

Q: What about the Potency [3] of the same compound?
A: Its Potency is “inactive”.

Q: What about the Potency [4] of the same compound?
A: The Potency was “inactive”.

Q: What about the Potency [5] of the same compound?
A: Its Potency is “inactive”.

Q: What about the Potency [6] of the same compound?
A: Its Potency is “inactive”.

Q: And the Potency [7]?
A: Its Potency is “inactive”.

Q: What does the source list for `CN(C)C(N)=NC(=N)N`?
A: viability [1]: 120%; Potency [2]: inactive; Potency [3]: inactive; Potency [4]: inactive; Potency [5]: inactive; Potency [7]: inactive

Q: For `CN1CCN(c2ccc3nc(-c4c(N)c5c(F)cccc5[nH]c4=O)[nH]c3c2)CC1`, which Potency [1] is on record?
A: Its Potency is 4.17 µM (active).

Q: And the Potency [2]?
A: The Potency was 4.68 µM (active).

Q: And the Potency [3]?
A: Its Potency is 0.059 µM (active).

Q: What about the Potency [4] of the same compound?
A: Its Potency is 0.833 µM (active).

Q: And the Potency [5]?
A: Its Potency is 3.32 µM (active).

Q: What about the Potency [7] of the same compound?
A: Its Potency is 1.86 µM (active).

Q: Which viability [1] does the source give for `C[C@H]1O[C@H](O[C@H]2[C@H](O)[C@@H](O)[C@@H](O[C@H]3[C@H](O)[C@@H](O)C(O)O[C@@H]3CO)O[C@@H]2CO)[C@H](O)[C@@H](O)[C@@H]1N[C@H]1C=C(CO)[C@@H](O)[C@H](O)[C@H]1O` (stereo not given in full) here?
A: The viability was 101%.

Q: And the Potency [2]?
A: Its Potency is “inactive”.

Q: What about the Potency [3] of the same compound?
A: The Potency was “inactive”.

Q: And the Potency [4]?
A: The Potency was “inactive”.

Q: What about the Potency [5] of the same compound?
A: The Potency was “inactive”.

Q: And the Potency [7]?
A: Its Potency is “inactive”.

Q: Which Potency [1] does the source give for `CC(=O)NCC(=O)N1[C@@H]2CC[C@H]1c1ccc(Nc3ncc(C(F)(F)F)c(NC4CCC4)n3)cc12` here?
A: The Potency was 4.17 µM (active).

Q: And the Potency [2]?
A: The Potency was 14.8 µM (active).

Q: And the Potency [3]?
A: The Potency was 0.0417 µM (active).

Q: What about the Potency [4] of the same compound?
A: Its Potency is 0.662 µM (active).

Q: What about the Potency [5] of the same compound?
A: Its Potency is 0.934 µM (active).

Q: And the Potency [7]?
A: Its Potency is 0.662 µM (active).

Q: What does the source list for `C=CCNc1c(O)cc2c(O)c1C[C@@H](C)C[C@H](OC)[C@H](O)[C@@H](C)/C=C(/C)[C@H](OC(N)=O)[C@@H](OC)/C=C\C=C(\C)C(=O)N2`?
A: Potency [1]: 4.68 µM (active); Potency [2]: 0.742 µM (active); Potency [3]: 0.148 µM (active); Potency [4]: 4.17 µM (active); Potency [5]: 1.32 µM (active); Potency [6]: 5.9 µM (active); Potency [7]: 3.32 µM (active)

Q: Which Potency [1] does the source give for `O=C(NOCCO)c1ccc2cncn2c1Nc1ccc(I)cc1F` here?
A: The Potency was 18.6 µM (active).

Q: And the Potency [2]?
A: The Potency was 0.0934 µM (active).

Q: And the Potency [3]?
A: The Potency was 0.742 µM (active).

Q: And the Potency [4]?
A: The Potency was 0.525 µM (active).

Q: And the Potency [5]?
A: The Potency was 1.32 µM (active).

Q: And the Potency [7]?
A: Its Potency is 1.66 µM (active).

Q: With `O=C1NC(=O)/C(=C/c2ccc3nccc(-c4ccncc4)c3c2)S1` as the compound, how does the Potency [1] read?
A: The Potency was 14.8 µM (active).

Q: What about the Potency [2] of the same compound?
A: Its Potency is 1.05 µM (active).

Q: And the Potency [3]?
A: The Potency was 0.833 µM (active).

Q: And the Potency [4]?
A: The Potency was 1.05 µM (active).

Q: What about the Potency [6] of the same compound?
A: Its Potency is 0.934 µM (active).

Q: With `COC(=O)[C@@H]1CC2=CC(=O)CC[C@]2(C)[C@@]23O[C@@H]2C[C@@]2(C)[C@@H](CC[C@@]24CCC(=O)O4)[C@H]13` as the compound, how does the viability [1] read?
A: The viability was 106%.

Q: What about the Potency [2] of the same compound?
A: Its Potency is “inactive”.

Q: And the Potency [3]?
A: Its Potency is “inactive”.

Q: What about the Potency [4] of the same compound?
A: Its Potency is “inactive”.

Q: And the Potency [5]?
A: The Potency was “inactive”.

Q: What about the Potency [6] of the same compound?
A: Its Potency is “inactive”.

Q: What about the Potency [7] of the same compound?
A: Its Potency is “inactive”.

Q: For `O=C(CCCCCCNC(=O)c1cnc(N(c2ccccc2)c2ccccc2Cl)nc1)NO`, which Potency [1] is on record?
A: Its Potency is 9.34 µM (active).

Q: What about the Potency [2] of the same compound?
A: The Potency was 7.42 µM (active).

Q: What about the Potency [3] of the same compound?
A: Its Potency is 3.72 µM (active).

Q: And the Potency [4]?
A: The Potency was 9.34 µM (active).

Q: And the Potency [6]?
A: The Potency was 7.42 µM (active).

Q: Which Potency [1] does the source give for `O=c1[nH]c(=O)n([C@H]2C[C@H](O)[C@@H](CO)O2)cc1F` here?
A: The Potency was 0.296 µM (active).

Q: And the Potency [2]?
A: Its Potency is 0.417 µM (active).

Q: What about the Potency [3] of the same compound?
A: The Potency was 0.0742 µM (active).

Q: What about the Potency [4] of the same compound?
A: The Potency was 5.9 µM (active).

Q: What about the Potency [6] of the same compound?
A: Its Potency is 0.263 µM (active).

Q: Which results are given for `Cc1[nH]cnc1CN1CCN(C(=O)N[C@@H](CC(C)C)C(=O)O)[C@@H](Cc2ccccc2)C1=O`?
A: viability [1]: 123%; Potency [2]: 6.61 µM (active); Potency [3]: inactive; Potency [4]: inactive; Potency [5]: inactive; Potency [7]: inactive

Q: With `CN1CC(=O)N2[C@H](c3ccc4c(c3)OCO4)c3[nH]c4ccccc4c3C[C@@H]2C1=O` as the compound, how does the viability [1] read?
A: The viability was 116%.

Q: What about the Potency [2] of the same compound?
A: The Potency was “inactive”.

Q: And the Potency [3]?
A: The Potency was “inactive”.

Q: What about the Potency [4] of the same compound?
A: The Potency was “inactive”.

Q: And the Potency [5]?
A: Its Potency is “inactive”.

Q: And the Potency [6]?
A: Its Potency is “inactive”.

Q: And the Potency [7]?
A: The Potency was “inactive”.

Q: For `C=CC(=O)Nc1cc2c(Nc3ccc(F)c(Cl)c3)ncnc2cc1C#CC(C)(C)N1CCN(C)CC1`, which Potency [1] is on record?
A: Its Potency is 5.9 µM (active).

Q: What about the Potency [2] of the same compound?
A: Its Potency is 2.63 µM (active).

Q: And the Potency [3]?
A: Its Potency is 0.742 µM (active).

Q: And the Potency [4]?
A: Its Potency is 3.72 µM (active).

Q: And the Potency [6]?
A: The Potency was 4.68 µM (active).

Q: Which viability [1] does the source give for `CC(C)Cc1ccc([C@@H](C)C(=O)NS(C)(=O)=O)cc1` here?
A: Its viability is 112%.

Q: What about the Potency [2] of the same compound?
A: Its Potency is “inactive”.

Q: What about the Potency [3] of the same compound?
A: Its Potency is “inactive”.

Q: And the Potency [4]?
A: Its Potency is “inactive”.

Q: What about the Potency [6] of the same compound?
A: The Potency was “inactive”.

Q: And the Potency [7]?
A: The Potency was “inactive”.

Q: What does the source list for `C[C@@H](OC[C@@]1(c2ccccc2)CC[C@]2(CCC(=O)N2)CN1)c1cc(C(F)(F)F)cc(C(F)(F)F)c1`?
A: Potency [1]: 20.9 µM (active); Potency [2]: 18.6 µM (active); Potency [3]: 20.9 µM (active); Potency [4]: 18.6 µM (active); Potency [5]: 23.5 µM (active); Potency [6]: 18.6 µM (active); Potency [7]: 26.3 µM (active)

Q: With `Cc1nc2ccc(CN(C)c3ccc(C(=O)N[C@@H](CCC(=O)O)C(=O)O)s3)cc2c(=O)[nH]1` as the compound, how does the Potency [1] read?
A: The Potency was 0.0468 µM (active).

Q: And the Potency [2]?
A: Its Potency is 0.0468 µM (active).

Q: And the Potency [3]?
A: Its Potency is 0.0468 µM (active).

Q: What about the Potency [4] of the same compound?
A: The Potency was “inactive”.

Q: And the Potency [5]?
A: Its Potency is 0.0468 µM (active).

Q: And the Potency [7]?
A: The Potency was 0.332 µM (active).
